Source: PubChem BioAssay (Tox21)
Values without a mark were called inactive. Active and inactive are the calls of the source. Unless noted, calls come from the whole dose curve.

target: KiSS-1 receptor (Homo sapiens) (UniProt Q969F8); assay: Human kisspeptin (KISS1R) small molecule agonists, calcium flux assay in KISS1R-HEK293 cells (AID 1920064; active = well fitted activation curve with a large enough effect in the repeat runs); settings: KISS1R-HEK293, calcium flux fluorescence, agonist; series mostly up to 76.8 µM; activation: at the top concentration
Sequence (Q969F8 whole entry, looked up): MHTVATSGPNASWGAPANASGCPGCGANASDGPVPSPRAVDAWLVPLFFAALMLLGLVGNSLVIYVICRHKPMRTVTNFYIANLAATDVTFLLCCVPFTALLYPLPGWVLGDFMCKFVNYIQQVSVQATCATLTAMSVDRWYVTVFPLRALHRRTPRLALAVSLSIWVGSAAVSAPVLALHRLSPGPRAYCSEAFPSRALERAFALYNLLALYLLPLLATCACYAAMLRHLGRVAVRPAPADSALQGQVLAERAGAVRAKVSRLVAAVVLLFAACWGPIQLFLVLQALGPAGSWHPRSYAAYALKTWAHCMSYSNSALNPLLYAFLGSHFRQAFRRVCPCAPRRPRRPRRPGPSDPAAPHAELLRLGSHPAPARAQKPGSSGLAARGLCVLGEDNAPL
How it was run: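 Stable human KISS1R HEK293 line; 18 h plating, 37 C/5% CO2; calcium dye 1 h 37 C; compound pin transfer; kinetic fluorescence Ex/Em 480/540, 3 min.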
% is set by controls: 0 for no effect and ±100 for the full control effect.

SMILES	activation
COCCOCCOCCOCCOC	-2.7%
C=C(C)[C@H]1CC=C(C)CC1	-0.577%
CC(C)C1CCC(O)CC1 (stereo unspecified)	1.77%
C=CC(C)(CCC=C(C)C)OC(=O)CC (stereo unspecified)	2.41%
[O-][n+]1ccc(Cl)cc1	-0.462%
CC(C)CCO	3.4%
O=C(O)CCS	-1.36%
Cc1cc(C)c(N=Nc2c(O)c(S(=O)(=O)O)cc3cc(S(=O)(=O)O)ccc23)cc1C	0.221% [at 6.97 µM]
Cc1ccc(Nc2ccc(O)c3c2C(=O)c2ccccc2C3=O)cc1	4.68%
C1=COCCC1	-2.25%
NCCNCCN	0.103%
CC(=O)N1C[C@H](O)C[C@H]1C(=O)O	-1.07% [at 35.3 µM]

test system: not listed separately; assay: G protein-coupled receptor (GPCR) small molecule agonists, calcium flux assay: HEK293 wild type cell line counter screen (AID 1920065); settings: HEK293 WT calcium flux, fluorescence, agonist mode; series mostly up to 57.6 µM; activation: at the top concentration
How it was run: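 Kinetic fluorescence at Ex/Em 480/540, recorded every second over 3 min, served as the read-out after compound addition. Each compound was tested at 15 concentrations in triplicate on cells pre-loaded with calcium dye for 1 h.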

SMILES	activation	Potency
Nc1nc(=O)n([C@@H]2O[C@H](CO)[C@@H](O)[C@@H]2F)cc1I	-0.188% [at 26.5 µM]	–
Cc1cc(C)cc(O)c1	–	inactive
COc1cc(C(=O)N2CCOCC2)cc(OC)c1OC	-1.13% [at 26.5 µM]	–
CCCO	0.39%	–
CC12CCC(C1)C(C)(C)C2O (stereo unspecified)	0.72%	–
[O]=[Zr]	-1.18%	–
C1CCC(SSC2CCCCC2)CC1	0.384%	–
CCCC[C@H]1CN(CC2CCOCC2)C(=O)OC12CCN(C1(C)CCN(C(=O)c3c(C)ncnc3C)CC1)CC2	-1.14%	–
Cc1ccccc1S(=O)(=O)O	0.588%	–
NC(=O)c1ccc(N)cc1	0.0973%	–
FC(F)(F)C(Cl)Br (stereo unspecified)	–	inactive
CCCCCCCCSCCO	0%	–
Cc1ccccc1C(N)=O	-0.127%	–
CC12CC3CC(C)(C1)CC(N)(C3)C2	0.143% [at 26.5 µM]	–
O[C@@H]([C@H](O)[C@H](O)CBr)[C@H](O)CBr	-0.812%	–
CCOc1ccc(N)c([N+](=O)[O-])c1	-2.84%	–
CC(=O)NCc1c(I)c(NC(C)=O)c(I)c(C(=O)O)c1I	-0.132% [at 26.5 µM]	–
Nc1cc([N+](=O)[O-])ccc1Cl	-3.41%	–
Cc1c(C(=O)c2c[nH]n(C)c2=O)ccc(S(C)(=O)=O)c1C1=NOCC1	-0.943% [at 26.5 µM]	–
CC(C[N+](C)(C)C)OC(N)=O (stereo unspecified)	0.455% [at 26.5 µM]	–

SMILES	activation	Potency
O=S(=O)(O)c1ccccc1O	0.472%	–
Cc1cccc(N(C)C)c1	0.0752%	–
OCC1CCC(CO)CC1 (stereo unspecified)	0.656%	–
C=CCOC(=O)CCCCCC	0.182%	–
CCN(CC)S(=O)(=O)c1ccc(C(=O)O)cc1	-0.19% [at 26.5 µM]	–
NNS(=O)(=O)c1ccc(Oc2ccc(S(=O)(=O)NN)cc2)cc1	0.0435%	–
O=Cc1ccc(C(=O)O)cc1	-0.285%	–
COCCOCCOCCOCCOC	-0.599%	–
C=C(C)[C@H]1CC=C(C)CC1	1.45%	–
CC(C)C1CCC(O)CC1 (stereo unspecified)	0.527%	–
C=CC(C)(CCC=C(C)C)OC(=O)CC (stereo unspecified)	-0.119%	–
[O-][n+]1ccc(Cl)cc1	-1.13%	–
CC(C)CCO	0.466%	–
O=C(O)CCS	-1.69%	–
Cc1cc(C)c(N=Nc2c(O)c(S(=O)(=O)O)cc3cc(S(=O)(=O)O)ccc23)cc1C	-0.909% [at 5.23 µM]	–
Cc1ccc(Nc2ccc(O)c3c2C(=O)c2ccccc2C3=O)cc1	0.414%	–
C1=COCCC1	-0.623%	–
NCCNCCN	–	inactive
CC(=O)N1C[C@H](O)C[C@H]1C(=O)O	-1.23% [at 26.5 µM]	–
